Read-outs that look alike come from different tables or passages of the source. Among all 3,300 compounds or so, about 95 (3%) showed an effect of 50% or more. Many of the other results were omitted from the sample, so strong results are more common in it than they were.
Tested on: HCoV-229E
Parameters: species or system Huh-7; HTS, protection from HCoV-229E induced cell death, luminescent cell viability (CellCounting-Lite 2.0), inhibition rate
Details: 24 h post infection, 1 h compound pre-incubation, 10 µM, inhibitor

Row | SMILES | 229E Inhibition rate | 229E Inhibition rate (229E Inhibition rate, 24 h)
1 | C[C@@H]1O[C@H]2O[C@H]3[C@@H](OC[C@H](O)[C@@H]3O)OC(=O)[C@]34CCC(C)(C)C[C@H]3C3=CC[C@@H]5[C@@]6(C)C[C@H](O)[C@H](O[C@@H]7O[C@H](CO)[C@@H](O)[C@H](O)[C@H]7O[C@@H]7OC[C@H](OC(=O)C[C@](C)(O)CC(=O)O[C@@H]1[C@@H](O[C@@H]1OC[C@@H](O)[C@H](O)[C@H]1O)[C@H]2O)[C@H](O)[C@H]7O)[C@@](C)(CO)[C@@H]6CC[C@@]5(C)[C@]3(C)C[C@H]4O [Tubeimoside II] | 0.9% | –
2 | CC1(C)CCC2(CO)C(=C3C=CC4C5(C)CCC(OC6OC(COC7OC(CO)C(O)C(O)C7O)C(OC7OC(CO)C(O)C(O)C7O)C(O)C6O)CC5C(C)(CO)CC4(C)C3(C)CC2O)C1 (stereo not drawn) [Clinodiside A] | 8.8% | –
3 | COC(=O)Cc1c[nH]c2ccccc12 [Methyl 2-(1H-indol-3-yl)acetate] | 38.3% | –
4 | C=C(C)[C@H](C)c1cc(/C=C/C(=O)c2ccc(O)cc2)c(OC)cc1O [Licochalcone E] | 61.6% | –
5 | COc1cc(O)ccc1/C=C/C(=O)c1ccc(O)cc1 [Echinatin] | 0% | –
6 | COc1c(/C=C/C(=O)c2ccc(O)cc2)ccc(O)c1O [Licochalcone B] | 25.4% | –
7 | CC1=C(O)C(=O)C(C)O1 (stereo not drawn) [Furaneol] | 17.8% | –
8 | COc1cc2c(cc1OC)[C@@H](Cc1ccc(Oc3cc(C[C@@H]4c5cc(OC)c(OC)cc5CCN4C)ccc3O)cc1)N(C)CC2 [Dauricine] | 3.6% | –
9 | O=C(/C=C/c1ccc(O)c(O)c1)OC[C@@H](O)CO[C@@H]1O[C@H](CO)[C@@H](O)[C@H](O)[C@H]1O [Regaloside C] | 52.3% | –
10 | O=C(/C=C/c1ccc(O)c(O)c1)c1ccc(O[C@@H]2O[C@H](CO)[C@@H](O)[C@H](O)[C@H]2O)c(O)c1O [Marein] | 17.9% | –
11 | O=C(/C=C/c1ccc(O)c(O)c1)OC[C@H]1O[C@@H](OCCc2ccc(O)c(O)c2)[C@H](O)[C@@H](O)[C@@H]1O [Calceolarioside B] | 10.8% | –
12 | Cc1cn([C@@H]2O[C@H](CO)[C@@H](O)[C@H]2O)c(=O)[nH]c1=O [5-Methyluridine] | 14.9% | –
13 | CC(C)c1cc2c(c(O)c1O)[C@@]13CCCC(C)(C)[C@@H]1[C@H](OC3=O)[C@H]2O [Rosmanol] | 0% | –
14 | CC1NC(=O)CNC1=O (stereo not drawn) [Cyclo(Ala-Gly)] | 39.9% | –
15 | CCCCCCCCCCCCCCCCC(C(=O)O)C(O)(CC(=O)O)C(=O)O (stereo not drawn) [Agaric acid] | 18.4% | –
16 | CN[C@@H](C)[C@H]1[C@H](O)C[C@@]2(C)[C@@H]3CC[C@H]4C(C)(C)[C@@H](NC)CC[C@@]45C[C@@]35CC[C@]12C [Cyclovirobuxine D] | 55.2% | –
17 | CC(C)(O)[C@@H]1CC[C@](C)([C@H]2[C@@H](O)C[C@@]3(C)[C@@H]4C[C@H](O)[C@H]5C(C)(C)[C@@H](O)CC[C@@]56C[C@@]46CC[C@]23C)O1 [Cycloastragenol] | 8.6% | –
18 | CC(C)(O)[C@H]1CC[C@@](C)([C@H]2[C@@H](O)C[C@@]3(C)[C@@H]4C[C@H](O)[C@H]5C(C)(C)[C@@H](O)CC[C@@]56C[C@@]46CC[C@]23C)O1 [Cyclogalegenin] | 12.6% | –

Row | SMILES | 229E Inhibition rate | 229E Inhibition rate (229E Inhibition rate, 24 h)
19 | CC(O)CC(=O)O (stereo not drawn) [3-Hydroxybutyric acid] | 11.2% | –
20 | C/C=C(/C)C(=O)O[C@H]1c2cc(OC)c(OC)c(OC)c2-c2c(cc3c(c2OC)OCO3)C[C@H](C)[C@]1(C)O [Schisantherin B] | 54.7% | –
21 | COc1cc2c(c(OC)c1OC)-c1c(cc3c(c1O)OCO3)C[C@H](C)[C@@H](C)C2 [Gomisin M2] | 19.3% | –
22 | COc1cc2c(c(OC)c1OC)-c1c(cc3c(c1OC)OCO3)C[C@H](C)[C@H](C)C2 [Gomisin N] | – | 42.9%
23 | C/C=C(/C)C(=O)O[C@H]1c2cc(OC)c(OC)c(OC)c2-c2c(cc(OC)c(OC)c2OC)C[C@H](C)[C@]1(C)O [Angeloylgomisin Q] | 42.2% | –
24 | COc1cc2c(c(OC)c1OC)-c1c(cc3c(c1OC)OCO3)C[C@H](C)[C@@](C)(O)C2 [Schisandrol B] | 7.8% | –
25 | CN1CCc2cc3c(c4c2C1Cc1ccccc1-4)OCO3 (stereo not drawn) [Roemerine] | 25.9% | –
26 | COc1cc2c(c(OC)c1OC)-c1c(cc(OC)c(OC)c1OC)C[C@H](C)[C@H](C)C2 [Schisandrin A] | 35.1% | –
27 | COc1c2c(cc3c1-c1c(cc4c(c1OC)OCO4)C[C@H](C)[C@H](C)C3)OCO2 [Schisandrin C] | 52.7% | –
28 | C/C=C(\C)C(=O)O[C@@H]1c2cc(OC)c(OC)c(OC)c2-c2c(cc3c(c2OC)OCO3)C[C@H](C)[C@@]1(C)O [Tigloylgomisin P] | 40.2% | –
29 | COc1cc2c(cc1OC)-c1c(OC)c(OC)cc3c1[C@H](C2)N(C)CC3 [Glaucine] | 14.2% | –
30 | COc1cc2c(c(OC)c1OC)-c1c(cc3c(c1OC)OCO3)C[C@H](C)[C@H](C)C2 [Schisandrin B] | – | 56.2%
31 | COc1ccc2c(c1OC)CC1c3c(cc4c(c3-2)OCO4)CCN1C (stereo not drawn) [Crebanine] | 62.7% | –
32 | COC(=O)/C=C/c1ccc(O)cc1 [Methyl p-coumarate] | – | 15.5%
33 | COC(=O)C1=CO[C@@H](O[C@@H]2O[C@H](CO)[C@@H](O)[C@H](O)[C@H]2O)[C@H]2[C@@H]1C=C[C@@]2(O)CO [Gardenoside] | 10.6% | –
34 | CCCCCCCCCCCCCCCC(=O)OC[C@H](CO)OC(=O)CCCCCCCCCCCCCCC [1,2-Dipalmitoyl-sn-glycerol] | 6% | –
35 | COC(=O)C1=CO[C@@H](O[C@@H]2O[C@H](CO)[C@@H](O)[C@H](O)[C@H]2O)[C@@H]2[C@@H](C)CC(=O)[C@]12O [Hastatoside] | 0% | –
36 | C[C@H](CC(=O)O)[C@H]1CC[C@H]2[C@@H]3[C@H](O)C[C@@H]4C[C@H](O)CC[C@]4(C)[C@H]3C[C@H](O)[C@]12C [Norcholic acid] | 0% | –

— article PMC12431657, “Discovery and mechanistic insights of dibenzoylmethane as a broad spectrum inhibitor of coronavirus” (PLOS Pathogens, 2025)
